Mm-Cpn inhibitor: Inhibitors of TCP-1 ring complex (TRiC) of Methanococcus maripaludis (MmCpn): qHTS. Potency, µM (titrated, usually from 76.9 µM), hits mostly inhibitors. Chaperonin Mm-Cpn (Methanococcus maripaludis). purified Mm-Cpn ATPase, ADP Transcreener TR-FRET. hit rate 0.031% among 330,000. AID 504842, 2011; further: nearly all actives have a fitted effect of over 80% in size
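Purified archaeal Mm-CPN (25nM final) preincubated 10 min at 37degC with compound, then 10uM ATP for 30 min at 37degC; ADP measured by HTRF Transcreener TR-FRET; buffer 30 mM TRIS pH 7.4, 100mM KCl, 5mM MgCl2, 1mM DTT.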
uPA generation: qHTS for Inhibitors of Cell Surface uPA Generation; Potency, µM (titrated, usually from 38.3 µM), hits mostly inhibitors; hit rate 0.31% among 330,000; cell surface uPA generation assay, qHTS; active means well fitted inhibition curve with a large enough effect; inconclusive means small, poorly fitted or top-dose-only effect; inactive means no such curve, though single readings can be large or run the other way; tested in mouse RAW 264.7 cells; further: nearly all actives have a fitted effect of over 55% in size
GLP1R ag: qHTS of GLP-1 Receptor Agonists | Glucagon-like peptide 1 receptor (Homo sapiens), P43220 | HEK293 GLP-1R CRE-luciferase, luminescence, 4-6 h; cells express a hypersensitive GLP-1R form | Potency, µM (doses to about 45.6 µM), usual class: activators | hit rate 0.007% among 380,000 | AID 624172, 2012
Target sequence (P43220 whole entry, looked up): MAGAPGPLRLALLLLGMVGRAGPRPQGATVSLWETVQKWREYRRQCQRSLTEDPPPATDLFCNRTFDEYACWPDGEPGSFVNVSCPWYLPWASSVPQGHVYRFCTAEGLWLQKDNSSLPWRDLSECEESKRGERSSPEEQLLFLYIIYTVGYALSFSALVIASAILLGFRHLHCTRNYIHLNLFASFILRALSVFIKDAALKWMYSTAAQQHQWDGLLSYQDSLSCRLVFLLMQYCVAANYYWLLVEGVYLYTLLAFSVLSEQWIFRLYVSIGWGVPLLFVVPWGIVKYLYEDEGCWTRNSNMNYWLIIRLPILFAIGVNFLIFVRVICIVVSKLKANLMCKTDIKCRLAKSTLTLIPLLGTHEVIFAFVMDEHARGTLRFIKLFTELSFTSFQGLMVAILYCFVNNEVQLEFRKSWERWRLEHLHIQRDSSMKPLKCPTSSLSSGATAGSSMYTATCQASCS
CCT chaperon mod: High-Throughput Screening for Modulators of Cytosolic Chaperonin Activity; activity change, % (concentration not given with the values), hits read low; purified chaperonin ATPase assay, HTRF ADP detection, 30 min; hit rate 0.3% among 360,000; in the data active means activity change below about -30%
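TRiC (40 or 20 nM final, by batch activity) in 30 mM Tris pH 7.4, 100 mM KCl, 5 mM MgCl2, 1 mM DTT was treated with compound at 76 uM single dose, then 10 uM ATP, 30 min at 37 °C. ADP was read by HTRF Transcreener.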
GLP1R inv ag: qHTS of GLP-1 Receptor Inverse Agonists (Inhibition Mode); hit rate 1.6% among 410,000; HEK293 GLP-1R CRE-luciferase, luminescence, 24 h; GLP-1R form is constitutively active; Glucagon-like peptide 1 receptor (Homo sapiens), P43220; Potency, µM (series often up to 38.3 µM), hits mostly inhibitors; further: nearly all actives have a fitted effect of over 55% in size
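HEK293 cells stably co-expressing constitutively active GLP-1R and a cAMP-responsive luciferase reporter were seeded in DMEM with 10% Nu serum, given compounds after 12 h, and incubated 24 h at 37 deg C. Luminescence was then read.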
HEK293 tox: qHTS of GLP-1 Receptor Inverse Agonists: Cytotox Screen; HEK293 cAMP-luciferase reporter cells, luminescence, 24 h; Potency, µM (highest dose often 38.3 µM), actives largely listed as inhibitors; hit rate 0.13% among 410,000;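 further: loss of luciferase light is scored as toxicity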
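Seeding density was 200 cells/uL; after overnight-length (12 h) culture, 23 nL compounds went on for 24 h at 37 °C. Readout used a luciferase detection reagent, luminescence taken after 12 min at room temperature.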
A number is an active result; i = inactive; ? = inconclusive; nt = no result shown; [ ] = another dose, or the depositor's remark. Hits are enriched below; roughly 2.2% of the tested compounds scored in any of these assays. Unless noted, the call rests on the fitted dose curve; in most records, active means well fitted curve in the direction sought with a large enough effect; inconclusive means small, poorly fitted or top-dose-only effect, or another doubt; inactive means no such curve, though single readings can be large; an effect the other way counts as inactive or inconclusive.

SMILES | Mm-Cpn inhibitor | uPA generation | GLP1R ag | CCT chaperon mod | GLP1R inv ag | HEK293 tox
CN(C)CCN(C(=O)c1ccc(S(=O)(=O)N2CCCC2)cc1)c1nc2ccc(Br)cc2s1 | i | i | i | i | 5.62µM | i
Cc1cc(C(=O)COC(=O)C2=COCCO2)c(C)n1-c1cccc(F)c1 | i | i | i | i | 10µM | i
CCOc1cc(C(=O)Nc2ccc3nc(Nc4cccc(Cl)c4)cc(C)c3c2)cc(OCC)c1OCC | nt | nt | i | nt | 5.6µM | i
Cc1ccc(-c2cc(C(=O)N3CCN(c4ccc(O)cc4)CC3)c3ccccc3n2)cc1 | i | 10µM | i | i | ? | i
Cc1nc2c(C(=O)NCCC3=CCCCC3)c[nH]n2c(=O)c1Cl | i | i | i | -39 | i | i
Cc1cnc(NC(=O)c2ccc(OCC3CCCO3)cc2)s1 (centres undefined) | i | i | i | i | 5.01µM | i
CN1CC[C@H](c2c(O)cc(O)c3c(=O)cc(-c4ccccc4Cl)oc23)[C@@H](O)C1 | nt | nt | i | nt | nt | nt
Cc1ccc(S(=O)(=O)Nc2ccc(O)c3ncccc23)cc1 | i | 7.9µM | i | i | ? | ?
COc1cc(/C=C(/C#N)c2nc(-c3cc4ccccc4oc3=O)cs2)ccc1O | nt | nt | nt | nt | i | i
CCCC(c1nnnn1Cc1ccco1)N1CCN(c2ccccc2)CC1 (centres undefined) | i | i | i | i | i | i
Cc1ccc(N2CC(NC(=O)c3ccc4c(c3)OCO4)CC2=O)cc1 (centres undefined) | nt | nt | nt | nt | i | i
COc1cc2ccccc2cc1C(=O)N1CCc2ccccc21 | i | i | i | i | 7.94µM | ?
Cc1ccccc1NC(=O)C1CCN(S(=O)(=O)c2ccccc2)CC1 | nt | nt | nt | nt | i | i
COc1ccccc1N(Cc1ccccc1)S(=O)(=O)c1cccc(C(=O)O)c1 | i | i | i | i | i | i
COCCNC(=O)CN1C(=O)NC2(CCCc3cc(OC)ccc32)C1=O (centres undefined) | i | i | i | -36.0 | i | i
Cc1ccc(CNC(=O)CNC(=S)N(Cc2ccccc2)Cc2ccccc2F)cc1 | i | i | i | i | 10µM | i
COc1ccc(N2CCN(C(=O)c3cc(-c4ccc(F)cc4)[nH]c3C)CC2)cc1 | i | i | i | i | 10µM | i
O=C(NCc1ccc(Cl)cc1)C(=O)NCC(c1ccco1)S(=O)(=O)c1cccs1 (centres undefined) | nt | nt | nt | nt | i | i
Cc1[nH]c(-c2ccc(F)cc2)cc1C(=O)N1CCN(c2ccc(Cl)cc2)CC1 | i | i | i | i | i | i
COc1ccc(S(=O)(=O)N2CC3CCCN3c3cc(C(F)(F)F)ccc32)cc1 (centres undefined) | i | i | i | i | 10µM | i
COc1ccc(-n2c(C)cc(C(=O)CN3C(=O)NC4(CCCc5sccc54)C3=O)c2C)cc1 (centres undefined) | i | 11µM | i | i | 13µM | i
Cc1ccc(-c2nc3c(C)cccn3c2Nc2ccccc2C)s1 | nt | nt | nt | nt | ? | i
CC(C)CCc1noc(CN(C)CC2CCN(Cc3ccccc3)CC2)n1 | i | i | i | i | i[7.66 µM] | i[7.66 µM]
COc1ccccc1N(Cc1ccccc1)S(=O)(=O)c1cccc(C(=O)NC2CC(C)(C)NC(C)(C)C2)c1 | i | i | i | i | 5µM | ?
COc1ccc(CCNc2ncnc3c2nnn3C)cc1 | nt | nt | nt | nt | i | i
CCN(CC)S(=O)(=O)c1ccc2c(c1)nc(CCC(=O)Nc1cccc(C(F)(F)F)c1)n2CC | i | i | i | i | 10µM | i
COc1ccccc1-c1cc2nc(C)c(CCC(=O)NCc3cccc(Cl)c3)c(C)n2n1 | nt | nt | i | nt | ? | i
COc1ccc(N2CCN(C(=O)c3nc(-c4ccc(Cl)cc4)n4c3CCCCC4)CC2)cc1 | nt | nt | nt | nt | i | i

Screening data as filed in PubChem BioAssay.
